# Measurements from PubChem BioAssay AID504710 (Sanford-Burnham Center for Chemical Genomics, 2011).
# The source made the active and inactive calls.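 The calls were made as follows: active = inhibition reaching about 16% in any single replicate (limit read from the data); inactive = the rest.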
# Target: Hexokinase HKDC1 (Homo sapiens) (UniProt Q2TB90)
# Experiment: HKDC1 hexokinase inhibitors, confirmation, biochemical, single concentration (AID 504710)
# Conditions: recombinant HKDC1, G6PDH/diaphorase/resazurin fluorescence; at 20 µM; hits give high values
# Hexokinase HKDC1 (Homo sapiens), sequence (Q2TB90 whole entry, looked up): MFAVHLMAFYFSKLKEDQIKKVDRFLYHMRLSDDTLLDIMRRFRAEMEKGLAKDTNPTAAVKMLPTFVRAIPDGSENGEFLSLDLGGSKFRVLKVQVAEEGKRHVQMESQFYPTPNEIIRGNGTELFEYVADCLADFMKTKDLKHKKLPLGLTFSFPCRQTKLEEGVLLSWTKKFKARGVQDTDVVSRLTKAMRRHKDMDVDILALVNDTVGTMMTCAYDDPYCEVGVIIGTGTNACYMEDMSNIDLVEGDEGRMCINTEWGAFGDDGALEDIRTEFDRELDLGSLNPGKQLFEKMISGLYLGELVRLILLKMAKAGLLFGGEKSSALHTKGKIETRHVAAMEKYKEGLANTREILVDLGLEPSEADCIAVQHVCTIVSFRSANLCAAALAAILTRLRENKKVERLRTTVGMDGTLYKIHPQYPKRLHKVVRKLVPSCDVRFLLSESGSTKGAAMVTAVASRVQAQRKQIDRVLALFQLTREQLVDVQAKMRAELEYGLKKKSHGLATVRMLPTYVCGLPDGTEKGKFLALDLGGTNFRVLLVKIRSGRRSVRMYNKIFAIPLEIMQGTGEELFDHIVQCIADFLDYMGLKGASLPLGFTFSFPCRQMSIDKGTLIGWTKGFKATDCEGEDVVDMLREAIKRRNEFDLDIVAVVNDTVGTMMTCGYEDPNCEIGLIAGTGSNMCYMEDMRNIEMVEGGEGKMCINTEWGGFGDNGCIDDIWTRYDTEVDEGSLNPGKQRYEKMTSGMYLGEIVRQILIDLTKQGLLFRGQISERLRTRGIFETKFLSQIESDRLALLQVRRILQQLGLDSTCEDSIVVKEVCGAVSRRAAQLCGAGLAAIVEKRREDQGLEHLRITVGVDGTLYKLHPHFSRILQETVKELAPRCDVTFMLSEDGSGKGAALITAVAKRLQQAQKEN
row,SMILES,inhibition
1,O=C1C(N2CCOCC2)=C(n2nnc3ccccc32)C(=O)c2ccccc21,54.8% (active)
2,Oc1ccc(/C=N/NC(=S)Nc2cccnc2)c(O)c1,14.6% (active)
3,CCOC(=O)C1=C(Cc2ccc(OC)cc2)C(=O)c2ccccc2C1=O,55.8% (active)
4,Cc1ccc(S(=O)(=O)Nc2c(O)ccc3ccccc23)cc1,35.5% (active)
5,O=C(NC1=CC(=O)c2ccccc2C1=O)c1ccccc1,69.9% (active)
6,O=C1C(SCCO)=C(SCCO)C(=O)c2ccccc21,84.1% (active)
7,COc1ccc(NC(=O)CSc2ccc(-c3ccco3)nn2)c(OC)c1,70.8% (active)
8,O=S(=O)(NC1c2cccc3cccc(c23)C1N1CCNCC1)c1ccccc1 (configuration not stated),-94.7% (inactive)
9,CC(C)c1nc2oc3c(NCC4CCCO4)ncnc3c2c2c1COC(C)(C)C2 (configuration not stated),62.8% (active)
10,CCc1ccc(S(=O)(=O)/N=C2\C=C(Nc3ccc(C(=O)O)cc3)C(=O)c3ccccc32)cc1,59.8% (active)
11,CCOC(=O)/C=C(\C)Sc1cc(O)c2ccccc2c1O,53.6% (active)
12,Oc1ccc(/C=N/Nc2ncc(Br)cn2)c(O)c1,44.6% (active)
13,O=C(/C=C/c1ccc(Br)cc1)NC(=S)Nc1ccc(S(=O)(=O)Nc2nccs2)cc1,39.5% (active)
14,CC(=O)Nc1ccc(NC2=C/C(=N/S(=O)(=O)c3cccs3)c3ccccc3C2=O)cc1,51.9% (active)
15,O=C(CNC(=O)/C=C/c1ccco1)N=Nc1c(O)[nH]c2ccccc12,39% (active)
16,Nc1nc(N2CCN(c3ccccn3)CC2)nc2ccccc12,-44.1% (inactive)
17,O=S(=O)(NC1c2cccc3cccc(c23)C1N1CCN(CCO)CC1)c1ccccc1 (configuration not stated),-118% (inactive)
18,Cc1ccc2cc(CCNC(=O)c3ccc(S(=O)(=O)N4CCCCC4)cc3)c(=O)[nH]c2c1,39.8% (active)
19,CC12CCC(C(=O)N/N=C/c3ccc(O)cc3O)(OC1=O)C2(C)C (configuration not stated),-34.9% (inactive)

row,SMILES,inhibition
1,O=C1C=CC(=O)C(C2=C3C(=O)N(CCc4ccccc4)CC(=O)N3CCC2)=C1,70.9% (active)
2,Cc1nc(COC(=O)c2cc(O)c3ccccc3c2O)cs1,39.5% (active)
3,CCOC(=O)C1=C(c2ccc(OC)cc2)C(=O)c2ccccc2C1=O,75% (active)
4,Cc1oc2c(c1C(=O)c1ccccc1)C(=O)C(=O)c1ccccc1-2,51.8% (active)
5,Cn1c(-c2ccccc2)c(C(=O)CC#N)c2ccccc21,-42% (inactive)
6,Cc1ccc(SC2=C(Sc3ccc(C)cc3)C(=O)c3ccccc3C2=O)cc1,69% (active)
7,COc1ccc(S(=O)(=O)Nc2cc(SCC(=O)O)c(O)c3ccccc23)cc1,47.2% (active)
8,Cc1cc(C)c(S(=O)(=O)/N=C2\C=C(Nc3ccc(C(=O)O)cc3)C(=O)c3ccccc32)c(C)c1,39.5% (active)
9,O=C(C1=C(c2ccccc2)C(=O)c2ccccc2C1=O)c1ccccc1,52% (active)
10,O=C(/C=C/c1cccs1)Nc1scc(-c2ccccc2)c1C(=O)O,58.2% (active)
11,O=S(=O)(Nc1cc(Sc2ncn[nH]2)c(O)c2ccccc12)c1ccccc1,48.4% (active)
12,Cc1oc2c(c1C(=O)c1ccc(Cl)cc1)C(=O)C(=O)c1ccccc1-2,46.1% (active)
13,O=C(O)c1cc(O)c2c(c1)[C@@H]([C@H]1c3cc(C(=O)O)cc(O)c3C(=O)c3c(O[C@@H]4O[C@H](CO)[C@@H](O)[C@H](O)[C@H]4O)cccc31)c1cccc(OC3O[C@H](CO)[C@@H](O)[C@H](O)[C@H]3O)c1C2=O (some centres not stated),50.9% (active)
14,Cc1[nH]n(-c2ccccc2)c(=O)c1/C=N/Nc1nncc(-c2ccccc2)n1,-60.6% (inactive)
15,Cc1nc([N+](=O)[O-])c(Br)n1Cc1ccc(Cl)c(Cl)c1,53.8% (active)
16,Cc1ccc(C2=NNC(=Nc3ccc(F)cc3)SC2)cc1,-80% (inactive)
17,O=C(O)c1cc(N2N=C(C(F)(F)F)/C(=C/C=C/c3ccco3)C2=O)ccc1Cl,57.5% (active)
18,O=C(NC(=S)NNC(=O)c1cnccn1)c1ccc(F)cc1,-36.1% (inactive)
